High-throughput results as filed in PubChem.
CYP2C19 inhib = inhibitors of human CYP2C19. AID 778. CYP2C19 Supersomes, luciferin-H EGE luminescence, 30 min. actives 21% (n = 96,000). inhibition, % at 5 µM;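 active means CYP2C19 inhibition above a set limit at 5 µM in the primary screen, cut at about 50% in these data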;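 further: plate controls were negative control wells for no effect and 2.5 mM tranylcypromine positive control for full effect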
CYP2C9 act = activators of human CYP2C9; AID 1024; activation factor at 5 µM; actives 1.4% (n = 96,000); recombinant CYP2C9, luciferin-H conversion, luminescence; stronger effect = higher value; factor 1 = untreated enzyme, 0 = blocked;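 active means activation factor of 2 or more for CYP2C9 at a 5 µM dose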;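 further: 0 = sulfaphenazole-blocked wells and 1 = vehicle-only wells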
Target sequence (P11712 whole entry, looked up): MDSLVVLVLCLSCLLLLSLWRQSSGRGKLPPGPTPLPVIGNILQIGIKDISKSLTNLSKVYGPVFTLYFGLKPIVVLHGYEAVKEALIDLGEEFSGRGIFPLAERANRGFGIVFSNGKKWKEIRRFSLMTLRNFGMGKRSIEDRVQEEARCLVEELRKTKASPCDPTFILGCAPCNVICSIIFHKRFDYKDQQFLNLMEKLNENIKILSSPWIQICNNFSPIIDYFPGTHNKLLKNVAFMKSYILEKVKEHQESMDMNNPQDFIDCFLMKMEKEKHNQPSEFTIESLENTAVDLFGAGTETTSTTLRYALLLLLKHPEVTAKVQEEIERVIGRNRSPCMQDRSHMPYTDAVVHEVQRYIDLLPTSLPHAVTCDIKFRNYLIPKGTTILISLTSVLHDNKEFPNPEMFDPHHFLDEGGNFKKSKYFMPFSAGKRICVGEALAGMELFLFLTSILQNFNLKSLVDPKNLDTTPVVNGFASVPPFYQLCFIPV
CYP2C9 inh = inhibitors of human CYP2C9; P11712; CYP2C9 Supersomes, luciferin-H conversion, luminescence; inhibition, % at 5 µM; actives 20% (n = 96,000); AID 777;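 active means blocking of liver enzyme CYP2C9 beyond about 50% at 5 µM, limit read from the data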
CYP2C19 act = increases human CYP2C19 enzyme activity | recombinant CYP2C19, luciferin-H EGE luminescence; stronger effect = higher value; 0 = fully inhibited enzyme, 1 = untreated enzyme | activation factor at 5 µM | 96,000 tested, under 10 active | P33261;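 active means activation factor of at least 2 at 5 µM in the primary screen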;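 further: 0 = wells with 2.5 mM tranylcypromine and 1 = vehicle-only wells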
MRP reversal = MRP-mediated drug resistance reversal. H69AR cells + 2 uM doxorubicin, CellTiter-Glo, 72 h. differential viability (reversal), % at 10 µM. actives 0.04% (n = 85,000);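 active means viability drop by adding the cancer drug above about 55%, with treated viability meeting a 40% cutoff, limit read from the data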;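 further: viability without doxorubicin minus viability with 2 µM doxorubicin for each compound; larger differential means the compound sensitizes cells more to doxorubicin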
MRP1 act = activators of MRP-1. H69AR cells + doxorubicin, viability rescue, CellTiter-Glo. viability increase, % at 10 µM. actives 0.61% (n = 140,000);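 active means viability gain under doxorubicin at or above a set limit, the compound median plus 3 SD, cut at about 4.7% in these data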;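 further: MRP-1 overexpressing cells given doxorubicin 25 µM after compound pretreatment; 18-22 h compound pretreatment then 72 h with doxorubicin before readout; 0% = doxorubicin-only wells and 100% = vehicle-treated cells without doxorubicin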
Numbers without * were called inactive; x = no result shown. The list is not random: actives were taken first. Their share in the collection is about 21%.

SMILES | CYP2C19 inhib | CYP2C9 act | CYP2C9 inh | CYP2C19 act | MRP reversal | MRP1 act
CC1(C)C(=O)Nc2ccccc2N1C(=O)COC(=O)C12CC3CC(CC(O)(C3)C1)C2 | 0 | 0.9 | 6 | 1 | 3 | -1
O=C(N/N=C/c1c[nH]c2ccc(Br)cc12)c1ccn(Cc2ccc(Cl)cc2Cl)n1 | 14 | 0.7 | 35 | 0.9 | x | -4
CCOC(=O)N1CCN(c2nc3ccccc3nc2C(C#N)C(=O)NCCc2ccccc2)CC1 (stereo unspecified) | 65* | 0.3 | 73* | 0.3 | x | -5
CCN1CCN(C(=O)C2c3cc(OC)c(OC)cc3C(=O)N(C)C2c2ccc(SC)cc2)CC1 (stereo unspecified) | x | x | x | x | -8 | -3
Cc1occc1C(=O)N1CCN(C(c2ccccc2)c2ccccc2)CC1 | 35 | 0.5 | 53* | 0.7 | -12 | -1
Cc1nc(NC(=O)CSc2ccc(-c3nc4ccccc4[nH]3)cn2)sc1C | x | x | x | x | x | -2
C=CCn1c(N)c(C(=O)NCc2ccco2)sc1=S | 60* | 0.4 | 64* | 0.4 | -7 | -2
COc1cccc(N2CCCn3c2nc2c3c(=O)n(CCN3CCOCC3)c(=O)n2C)c1 | 1 | 1.1 | -11 | 1 | -2 | -1
Cc1nc(SCc2nc3ccccc3[nH]2)c2oc3ccccc3c2n1 | 32 | 0.1 | 91* | 0.7 | -20 | -5
O=C(CCC(=O)N(Cc1ccco1)C(C(=O)NC1CCCC1)c1ccncc1)Nc1cccnc1 (stereo unspecified) | 75* | 0.4 | 61* | 0.3 | 9 | -3
Cc1ccc(S(=O)(=O)NC(CC(C)C)C(=O)NCc2ccco2)cc1 (stereo unspecified) | 54* | 0.4 | 56* | 0.5 | -8 | -3
CCc1c(C)sc2nc(C(C)C)nc(SCC(=O)N3CCc4ccccc4C3)c12 | 21 | 0 | 97* | 0.8 | x | -1
O=C(NCCCN1CCOCC1)c1cccs1 | -4 | 1.2 | -17 | 1 | -20 | 0
CCC12CN(C(=O)c3ccc(OC)cc3)CC(CC)(CN(C(=O)c3ccc(OC)cc3)C1)C2=O | 58* | 0.9 | 9 | 0.4 | -3 | -1
COc1cc(/C=C/C(=O)O)ccc1OCc1ccccc1C#N | x | x | x | x | x | -2
CCCCOn1c(C)c(C(=O)OCC)c2c3no[n+]([O-])c3ccc21 | 45 | 0.4 | 62* | 0.6 | 8 | 0
CCn1c(=O)cc(SCC(=O)Nc2ccc3c(c2)OCCO3)c2ccccc21 | 61* | 2* | -101 | 0.4 | -21 | -3
CC(=O)NCCc1nc2ccccc2[nH]1 | x | x | x | x | -17 | -3
COc1ccc(CC(=O)Nc2nc(C)cs2)cc1OC | 60* | 0.7 | 30 | 0.4 | -7 | 0
O=C(CSc1nc2ccsc2c(=O)n1Cc1ccc(C(=O)O)cc1)NCc1ccco1 | x | x | x | x | x | -1
CCOC(=O)c1[nH]c(C)c(C(=O)N2CCN(c3cccc(Cl)c3)CC2)c1C | 68* | 0.1 | 88* | 0.3 | 0 | -2
CCCCNC(=O)CSc1nnc(-c2c[nH]c3ccccc23)n1CC1CCCO1 (stereo unspecified) | 53* | 0.6 | 44 | 0.5 | x | -2
Cc1ccc(N(CN2C(=O)C3CC=CCC3C2=O)C(=O)c2ccco2)cc1Cl (stereo unspecified) | 45 | 0.4 | 61* | 0.5 | -16 | -2
COc1ccc(NC(=O)c2ccccc2NC(=O)CSc2ccccc2)cc1 | x | x | x | x | x | -1
O=C(Nc1cccc(O)c1)c1ccc(Br)cc1 | 52* | 0.7 | 29 | 0.5 | -13 | -1
SMILES | CYP2C19 inhib | CYP2C9 act | CYP2C9 inh | CYP2C19 act | MRP reversal | MRP1 act
CN1OC(COC(=O)c2ccc(Cl)cc2Cl)CC1c1ccccc1 (stereo unspecified) | 15 | 1.3 | -29 | 0.9 | x | -2
O=C(Nc1ccc(Cl)cc1)N1CCN(c2ccc3nnc(-c4ccc(F)cc4)n3n2)CC1 | 40 | 0.4 | 56* | 0.6 | x | -5
Cc1cc(NC(=O)COC(=O)[C@H](Cc2c[nH]c3ccccc23)NC(=O)c2ccc(F)cc2)no1 | 30 | 0.2 | 76* | 0.7 | 10 | -3
COc1cc(-c2nnc(SCC(=O)c3ccccc3)o2)cc(OC)c1OC | 37 | 0.9 | 11 | 0.6 | -8 | -3
COC(=O)C1Cc2c([nH]c3ccccc23)C(C)N1 (stereo unspecified) | 50* | 2.6* | -159 | 0.5 | 25 | 1
CCOC(=O)Cn1cc(C(=O)c2cccs2)c2ccccc21 | 97* | 0.1 | 94* | 0 | 12 | -2
CCCC(=O)NC(=S)Nc1ccc(S(=O)(=O)Nc2ccc(OCC)cc2)cc1 | x | x | x | x | x | -3
CCOC(=O)c1sc(NN=C(C(=O)OC)C(=O)OC)c(C(=O)OCC)c1C | x | x | x | x | x | -3
